Screening data: PubChem, National Center for Advancing Translational Sciences (NCATS)
Shown are actives, neighbours in structure and some others; about 3.3% of the full set was active somewhere.
Sm TGR inh = inhibitors of Schistosoma mansoni thioredoxin glutathione reductase. Q962Y6. purified TGR, DTNB reduction, TNB absorbance 405 nm. Potency, µM (top dose mostly 114 µM), for inactives: top-dose activity change, negative = inhibition, most hits filed as inhibitors. actives 3% (n = 360,000). AID 485364; further: on the % scale 0 is the no-effect control and ±100 the full control effect; nearly all actives have a fitted effect of over 60% in size
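TGR 20 nM + NADPH 100 uM (dispensed conc.), cpd preinc 15 min RT; start with NADPH (500 uM addition) then DTNB (15 mM addition). Kinetic TNB absorbance, 405 nm filter. Four-parameter Hill fit across titration.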
RE007 growth inh = less growth of the S. pombe RE007 Vpr strain. S. pombe RE007 Vpr strain, BacTiter-Glo ATP luminescence, 24 h. Potency, µM (highest dose often 92.2 µM), for the others: at the highest dose activity change, negative = less growth, hits mostly inhibitors. AID 651644. actives 0.21% (n = 360,000); active means well fitted falling curve with a large enough effect; inconclusive means small, poorly fitted or top-dose-only effect; inactive means no such curve, though single readings can be large or run the other way; further: on the % scale 0 is the no-effect control and ±100 the full control effect; nearly all actives have a fitted effect of over 50% in size
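Fission yeast strain RE007, carrying one chromosomally integrated HIV-1 vpr copy, was seeded at OD 0.01 in PMG+AL medium with 23 nL pinned compound. After 24 h at 30 °C and 99% humidity, viability was read by BacTiter-Glo luminescence.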
SARS PLP yeast = SARS-CoV PLP inhibition in yeast. S. cerevisiae expressing SARS-CoV PLpro, growth rescue. Potency, µM (titrated, usually from 32.9 µM), without a hit: at the highest dose activity, positive = growth rescue, actives largely listed as activators. AID 485353. actives 0.19% (n = 330,000); calls by dose curve; further: 0% is about no effect; nearly all actives have a fitted effect of over 55% in size
TbPYK inhibitor = blocks Trypanosoma brucei pyruvate kinase | TbPYK enzyme, Kinase-Glo Plus ATP luminescence, 45 min | Potency, µM (highest dose often 76.8 µM), for inactives: at the highest dose activity, negative = inhibition, usual class: inhibitors | actives 0.12% (n = 410,000) | AID 624173; further: on the % scale 0 is the no-effect control and ±100 the full control effect; nearly all actives have a fitted effect of over 50% in size
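ADP (130 uM final) triggers the TbPYK reaction after compound addition; incubation is 45 min at room temperature. Kinase-Glo Plus is then added and luminescence imaged. Normalized data are fitted to concentration-effect curves.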
NS1 function inh = blocks influenza NS1 protein function | Potency, µM (doses to about 46.1 µM), inactives show top-dose activity, positive = more growth | actives 0.4% (n = 270,000) | AID 2326; calls by dose curve; further: actives are rising curves; nearly all actives have a fitted effect of over 50% in size
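Recovery from NS1-induced slow growth read by OD600 in budding yeast switched to galactose assay medium (pH 6.0, -URA) at 1:100 dilution. Compound 23 nl per well; the matching strain lacking NS1 serves as control.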
LmPK inh = LmPK (Leishmania mexicana) enzyme inhibition. Q27686. purified LmPK, Kinase-Glo ATP luminescence, 1 h. Potency, µM (doses to about 57.5 µM), without a hit: top-dose activity change, negative = inhibition, hits mostly inhibitors. actives 0.37% (n = 290,000); further: on the % scale 0 is the no-effect control and ±100 the full control effect
Target sequence (Q27686 whole entry, looked up): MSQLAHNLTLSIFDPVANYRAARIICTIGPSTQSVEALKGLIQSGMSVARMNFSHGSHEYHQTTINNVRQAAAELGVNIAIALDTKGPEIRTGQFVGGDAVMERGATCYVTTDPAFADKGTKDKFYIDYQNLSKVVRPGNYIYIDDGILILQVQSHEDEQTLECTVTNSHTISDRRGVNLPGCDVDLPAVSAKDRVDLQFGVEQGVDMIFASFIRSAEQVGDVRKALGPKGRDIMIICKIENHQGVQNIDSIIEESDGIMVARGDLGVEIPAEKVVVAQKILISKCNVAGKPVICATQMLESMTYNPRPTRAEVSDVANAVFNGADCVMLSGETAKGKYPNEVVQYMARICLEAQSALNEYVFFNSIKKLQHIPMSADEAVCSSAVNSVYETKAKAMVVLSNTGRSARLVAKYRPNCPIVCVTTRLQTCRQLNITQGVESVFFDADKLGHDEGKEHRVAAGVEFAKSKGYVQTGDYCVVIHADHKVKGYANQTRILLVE
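Purified LmPK (0.1 nM) with 0.5 mM PEP and 0.1 mM ADP in imidazole buffer pH 7.2 with MgCl2/KCl, 1 h at room temperature. ATP formed was read by luciferase luminescence and normalized to no-enzyme and uninhibited controls.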
* hit, by the source's call; [ ] = another dose, or the depositor's remark. Unless noted, the call rests on the fitted dose curve; in most records, active means well fitted curve in the direction sought with a large enough effect; inconclusive means small, poorly fitted or top-dose-only effect, or another doubt; inactive means no such curve, though single readings can be large; an effect the other way counts as inactive or inconclusive. Potency means the concentration at half of the fitted maximal effect.

For CN(CCNC(=O)c1cc2c(=O)n(C)c3ccccc3c2n1C)Cc1ccccc1 the results were Sm TGR inh 28µM*, RE007 growth inh -16%, SARS PLP yeast 7%, TbPYK inhibitor 1%, NS1 function inh -7% and LmPK inh 7%.
Screening CC(C)N(CC(=O)O)CC(=O)O returned NS1 function inh 2%.
Screening CCNC(=O)c1nn(-c2ccccc2C)nc1CO returned Sm TGR inh 3% and TbPYK inhibitor 3%.
COc1ccc(-c2noc(CCC(=O)NCc3ccc(OC)cc3OC)n2)cc1 was read as Sm TGR inh 2% and TbPYK inhibitor 1%.
`COc1ccccc1/C=C/C(=O)/C=C/c1ccccc1O` gave Sm TGR inh 20µM*, RE007 growth inh -13%, SARS PLP yeast -6%, TbPYK inhibitor -5%, NS1 function inh -117% and LmPK inh -1%.
For O=C(NCCc1csc(-c2ccccc2)n1)c1ccc(Br)o1 the results were Sm TGR inh 6%, RE007 growth inh -7%, SARS PLP yeast -18%, TbPYK inhibitor 0%, NS1 function inh -23% and LmPK inh 3%.
O=C(NCc1ccco1)c1ccc2c(c1)C(=O)c1ccccc1-2 was read as Sm TGR inh 13µM*, RE007 growth inh -17%, SARS PLP yeast -7%, TbPYK inhibitor -6%, NS1 function inh -1% and LmPK inh -3%.
O=C(Nc1ccc2oc(-c3ccccc3)nc2c1)c1ccco1 was read as Sm TGR inh -11%, RE007 growth inh -10%, SARS PLP yeast -50%, TbPYK inhibitor -10%, NS1 function inh -20% and LmPK inh 1%.
Screening Cc1ccc(-c2nc(CN(CC3CCC3)CC3CCCO3)c(C)o2)s1 (stereo not drawn) returned Sm TGR inh 56µM*, RE007 growth inh -15%, SARS PLP yeast -2%, TbPYK inhibitor 1%, NS1 function inh -1% and LmPK inh 3%.
For N#Cc1nc(COc2cccc(Cl)c2)oc1NCCc1ccccc1 the results were Sm TGR inh 0% and TbPYK inhibitor -5%.
`COc1cc(/C=N/Nc2nn3cnnc3c3ccccc23)ccc1O` gave Sm TGR inh 5%, RE007 growth inh -15%, SARS PLP yeast 3%, TbPYK inhibitor -18%, NS1 function inh 14% and LmPK inh 7.9µM*.
For COC(=O)c1sc(N)c(C(=O)OC)c1COC(=O)C1CC(=O)N(Cc2ccco2)C1 (stereo not drawn) the results were Sm TGR inh inconclusive, RE007 growth inh 9%, SARS PLP yeast 8%, TbPYK inhibitor -17%, NS1 function inh 8% and LmPK inh 8%.
For CC(=O)Nc1nonc1NC(C)=O the results were Sm TGR inh -1%, RE007 growth inh -9%, SARS PLP yeast 1%, TbPYK inhibitor 2%, NS1 function inh inconclusive and LmPK inh 2%.
`CN(C)c1ccc(N/C=C/C(=O)c2ccccc2)cc1` gave Sm TGR inh -16%, RE007 growth inh -14%, SARS PLP yeast -7%, TbPYK inhibitor inconclusive, NS1 function inh -14% and LmPK inh 5.6µM*.
Screening COC(=O)C1=C(C(=O)OC)[C@@H]2N(C)c3ccc(OC)cc3[C@@]23C[C@@H](C(=O)OC)N(S(=O)(=O)c2c(C)noc2C)C3=N1 returned LmPK inh -5%[11.5 µM].
O=C(O)C[C@H]1NCc2cc3ccccc3nc21 was read as NS1 function inh -1%.
Screening CN1/C(=C\C=O)C(C)(C)c2ccccc21 returned Sm TGR inh 21%, RE007 growth inh 4%, SARS PLP yeast -1%, TbPYK inhibitor -2% and LmPK inh 5%.
Screening COc1ccc(OC)c(-c2csc(-c3c(N)c(C(=O)c4ccc(Cl)cc4)n4ccccc34)n2)c1 returned Sm TGR inh 3% and TbPYK inhibitor -4%.
CC[C@H](C)/C=C(C)/C=C/C1=CC2=CC(=O)[C@]3(C)OC(=O)[C@@H](C(C)=O)[C@@H]3C2=CO1 was read as Sm TGR inh 14µM*, RE007 growth inh 13%, SARS PLP yeast -1%, TbPYK inhibitor 1%, NS1 function inh 4% and LmPK inh -2%.
